# Results reported in PubChem BioAssay AID1259421 (Broad Institute, 2018).
# Where “and” joins values, the source holds several entries; their conditions need not be identical. Equal values may be shown once. The campaign covered roughly 6,400 compounds. About 610 (9.5%) were called active. Cut-off read from the data, not from the text of the source: active = activity change below about -70%; inconclusive = no clear call, values can overlap the other calls; inactive = above that. The full list was thinned out, with actives kept by preference. Where a structure was tested more than once in an assay, its records may differ in their call.
# Experiment: Toxoplasma gondii ME49Luc growth in HeLa cells, luciferase, no IFN-y, primary screen (AID 1259421)
# Settings: T. gondii ME49Luc in HeLa, 72 h, stronger effect = lower value, concentration not given here
row,Compound,"activity change, negative = inhibition"
1,c1cc(-c2cnn3cc(-c4ccc(OCCN5CCCCC5)cc4)cnc23)ccn1,-69.4% (inactive)
2,CC(NCCc1ccc(O)cc1)C(O)c1ccc(O)cc1 (stereo not given),1.92% (inactive) and 4.83% (inactive)
3,CC(C)[C@H]1c2ccc(F)cc2CC[C@@]1(CCN(C)CCCc1nc2ccccc2[nH]1)OC(=O)C1CC1,-84% (active) and -73.8% (active)
4,C[C@H](NC(=O)/C(C#N)=C/c1cccc(Br)n1)c1ccccc1,-73.9% (active)
5,Cc1cc(Cl)ccc1OCCCC(=O)NO,-90% (active)
6,O=C(O)Cc1ccc2c(c1)C(=O)c1ccccc1CO2,19.3% (inactive)
7,O=c1cc(-c2ccc(O)cc2)oc2cc(O[C@@H]3O[C@H](CO)[C@@H](O)[C@H](O)[C@H]3O[C@@H]3OC[C@](O)(CO)[C@H]3O)cc(O)c12,-2.43% (inactive)
8,Oc1ccc([C@@H]2Oc3ccc(O)cc3[C@@H]3CCC[C@@H]32)cc1,6.56% (inactive)
9,Clc1ccc2c(N3CCN(CCCN4CCN(c5ccnc6cc(Cl)ccc56)CC4)CC3)ccnc2c1,1.21% (inactive)
10,CCCCC(CC)CN=C(N)NC(N)=NCCCCCCN=C(N)NC(N)=NCC(CC)CCCC (stereo not given),-87.6% (active)
11,Nc1ncnc2c1ncn2[C@@H]1O[C@H](C[C@@H](N)CC[C@H](N)C(=O)O)[C@@H](O)[C@H]1O,-5.35% (inactive)
12,Cn1ccc2cc3c(cc21)CCN3C(=O)Nc1cccnc1,104% (inactive) and 4.22% (inactive)
13,O/N=C/c1ccc(-c2ccc(O)c(F)c2)c(Cl)c1O,-85.3% (active)
14,NC(=O)N1C(=O)C(C(=O)c2cccs2)c2cc(Cl)ccc21 (stereo not given),8.36% (inactive) and 15.7% (inactive)
15,COC(=O)C1=C(C)NC(C)=C(C(=O)OC/C=C/c2ccccc2)C1c1cccc([N+](=O)[O-])c1 (stereo not given),-14.8% (inactive)
16,Cn1cnc2c(NCc3ccccc3)nc(NCCO)nc21,10.2% (inactive)
17,CCC(C)C(=O)O[C@H]1C[C@H](O)C=C2C=C[C@H](C)[C@H](CC[C@@H](O)C[C@@H](O)CC(=O)O)C21 (stereo not given in full),4.96% (inactive)
18,C[C@]12CCC3c4ccc(OC(=O)c5ccccc5)cc4CCC3C1CC[C@@H]2O (stereo not given in full),-85.4% (active)
19,COc1ccc2c(c1)OCC(Cc1ccc(OC)c(OC)c1)C2=O (stereo not given),-1.15% (inactive)
20,O=C(OCC(O)CO)c1ccccc1Nc1ccnc2cc(Cl)ccc12 (stereo not given),5.66% (inactive)
21,Cc1cccc(Nc2nc(-c3ccncc3)cs2)c1,107% (inactive)
22,N[C@@H]1c2cccnc2[C@H](OC(=O)N2CCC(n3c(=O)[nH]c4ncccc43)CC2)CC[C@H]1c1cccc(F)c1F,-1.69% (inactive)
23,CCNC(=O)CCC(N)C(=O)O (stereo not given),15.2% (inactive)
24,Cc1c(-c2ccc(O)cc2)n(Cc2ccc(OCCN3CCCCCC3)cc2)c2ccc(O)cc12,-80.5% (active)
25,CCCCCC/C=C/C=C\CCCCCCCC(=O)O,9.04% (inactive)
26,COc1ccc(C(C#N)C(C)C)cc1OC (stereo not given),21.3% (inactive)
27,O=C1c2cccc(O)c2C(=O)c2c(O)cccc21,3.71% (inactive) and 0.722% (inactive)

row,Compound,"activity change, negative = inhibition"
1,C(=N\NC1=NCCN1)/c1c2ccccc2c(/C=N/NC2=NCCN2)c2ccccc12,-58.3% (inactive)
2,C=C1C[C@]23C[C@@]1(O)CC[C@H]2[C@@]12C=C[C@H](O)[C@](C)(C(=O)O1)[C@H]2[C@@H]3C(=O)O,1.78% (inactive)
3,NCCCC[C@H](NC(=O)[C@@H](Cc1cc(Br)c(O)c(Br)c1)NC(=O)N1CCC(N2Cc3ccccc3NC2=O)CC1)C(=O)N1CCN(c2ccncc2)CC1,15.1% (inactive)
4,CS(=O)(=O)CCNCc1nc(-c2ccc3ncnc(Nc4ccc(OCc5cccc(F)c5)c(Cl)c4)c3c2)cs1,-30.2% (inactive) and 30.3% (inactive)
5,O=C(O)c1c(Sc2ccccc2)c2cc(Cl)ccc2n1Cc1ccc(Cl)cc1,-5.44% (inactive) and 8.39% (inactive)
6,C=C1/C(=C\C=C2/CCC[C@]3(C)[C@@H]([C@H](C)/C=C/[C@H](C)C(C)(C)O)CC[C@@H]23)C[C@@H](O)C[C@@H]1O,13.5% (inactive)
7,COC(=O)Nc1ccc(-c2nc(N3CCOCC3)c3cnn(C4CCN(C(=O)OC)CC4)c3n2)cc1,21.2% (inactive)
8,CC1=CC(=O)CC(C)(C)[C@@]1(O)/C=C/C(C)=C\C(=O)O,0.0395% (inactive)
9,CCCn1c(=O)c2[nH]c(C34CC5CC(CC3C5)C4)nc2n(CCC)c1=O,-9.56% (inactive)
10,C[C@H]1[C@@H](O)O[C@@H]2O[C@@]3(C)CC[C@H]4[C@H](C)CC[C@@H]1[C@@]24OO3,-93.7% (active)
11,CC(=O)Nc1nnc(S(N)(=O)=O)s1,18.1% (inactive) and 14.1% (inactive)
12,CN1[C@@H]2CC[C@@H]1CC(OC(c1ccccc1)c1ccccc1)C2 (stereo not given in full),11.3% (inactive)
13,Cc1[nH]c(=O)c(C#N)cc1-c1ccc2nccn2c1,24.3% (inactive) and 0.856% (inactive)
14,O=C(O)CN1CCN(CC(=O)O)CCN([C@H](CO)C(O)CO)CCN(CC(=O)O)CC1.[Gd] (stereo not given in full),8% (inactive)
15,CCS(=O)(=O)Nc1ccc2[nH]c(O)c(C(=Nc3ccc(CN4CCCCC4)cc3)c3ccccc3)c2c1,-88% (active)
16,C=C1/C(=C\C=C2/CCC[C@]3(C)[C@@H]([C@H](C)CCCC(C)(C)O)CC[C@@H]23)C[C@@H](O)C[C@@H]1O,-69.8% (inactive) and 11.1% (inactive)
17,CC(N)(C(=O)O)c1ccc(-c2nn[nH]n2)cc1 (stereo not given),3.49% (inactive)
18,CN(C)Cc1ccc(S(=O)(=O)n2ccc(/C=C/C(=O)NO)c2)cc1,-84.8% (active)
19,O=C(NC1CCN(Cc2ccccc2)CC1)c1ccc(I)cc1,21.8% (inactive) and 21.3% (inactive)
20,Cn1cc(-c2cnc3ccc4ccc(CS(=O)(=O)NCc5ccccn5)cc4c(=O)c3c2)cn1,-4.03% (inactive)
21,CC(O)COC[C@H]1O[C@@H]2O[C@H]3[C@H](O)[C@@H](O)[C@@H](O[C@H]4[C@H](O)[C@@H](O)[C@@H](O[C@H]5[C@H](O)[C@@H](O)[C@@H](O[C@H]6[C@H](O)[C@@H](O)[C@@H](O[C@H]7[C@H](O)[C@@H](O)[C@@H](O[C@H]8[C@H](O)[C@@H](O)[C@@H](O[C@H]1[C@H](O)[C@H]2O)O[C@@H]8COCC(C)O)O[C@@H]7COCC(C)O)O[C@@H]6COCC(C)O)O[C@@H]5COCC(C)O)O[C@@H]4COCC(C)O)O[C@@H]3COCC(C)O (stereo not given in full),10.2% (inactive)
22,Clc1ccc(CCCOCCCN2CCCCC2)cc1,2.37% (inactive)
23,NC(=O)C(c1ccccc1)(c1ccc(F)cc1)c1ccc(F)cc1,1.76% (inactive)
24,CC1=C(/C=C/C(=C/C=C/C(C)=C/C(=O)O)c2ccc(C)cc2)C(C)(C)CCC1,20.2% (inactive)
25,Cc1[nH]c(C)c(Cl)c(=O)c1Cl,-1.17% (inactive) and -3.71% (inactive)
26,NC(=S)N/N=C/c1ccncc1,6.58% (inactive)
27,CC(C)=CCOc1cc2oc(=O)ccc2cc1O,-2.69% (inactive)

row,Compound,"activity change, negative = inhibition"
1,COc1cc2c(cc1O)CC[C@@H]1[C@@H]2CC[C@]2(C)[C@@H](O)CC[C@@H]12,-44.5% (inactive)
2,O=C(CCCCCCC(=O)Nc1ccccc1)NO,-84% (active) and -91.4% (active) and -89.3% (active)
3,COc1ccc2c(c1)OCC(Cc1ccc(OC)c(O)c1)C2=O (stereo not given),-61% (inactive)
4,CCCCCC(=O)O[C@]1(C(C)=O)CCC2C3CCC4=CC(=O)CC[C@]4(C)C3CC[C@@]21C (stereo not given in full),-76.9% (active)
5,Nc1ccn(C[C@@H](CO)OCP(=O)(O)O)c(=O)n1,-60.1% (inactive)
6,CCC1OC(=O)[C@H](C)C(=O)[C@H](C)[C@@H](OC2O[C@H](C)C[C@H](N(C)C)[C@H]2O)[C@](C)(OC)C[C@@H](C)C(=O)[C@@H](C)[C@@H]2N(CCCCn3cnc(-c4cccnc4)c3)C(=O)O[C@]12C (stereo not given in full),-0.624% (inactive)
7,NC1(C(=O)N[C@@H](CCO)c2ccc(Cl)cc2)CCN(c2ncnc3[nH]ccc23)CC1,9.43% (inactive)
8,Cc1ccccc1N1CCN(S(=O)(=O)CC23CCC(C[C@@H]2NC(=O)[C@@H](N)CCS(C)(=O)=O)C3(C)C)CC1 (stereo not given in full),1.28% (inactive) and 5.87% (inactive)
9,Cc1c(I)c(=O)n(-c2ccccc2)n1C,9.68% (inactive)
10,CC(=O)[C@@]12OC(C)(c3ccccc3)O[C@@H]1C[C@H]1[C@@H]3CCC4=CC(=O)CC[C@]4(C)[C@H]3CC[C@@]12C (stereo not given in full),-52.9% (inactive)
11,Cc1c(NC(=O)c2cc3c(s2)CCCC3)cccc1-c1cn(C)c(=O)c(Nc2ccc(C3C(=O)N(C)CCN3C)cc2)n1 (stereo not given),97.9% (inactive)
12,CN(C)CCCc1cc(C(=O)Nc2ccc(-c3ccncc3)cc2)ccc1O,4.74% (inactive)
13,Cc1cccc(C)c1NC(=O)/N=C1/CCCN1C,6.63% (inactive)
14,CCCCCS(=O)(=O)CCCCCCCCCCn1c(-c2ccc(O)cc2)c(C)c2cc(O)ccc21,-63.6% (inactive) and -77.2% (active)
15,N[C@@]1(C(=O)O)CC[C@H]2[C@H](C(=O)O)[C@H]21,6.82% (inactive)
16,Cc1ccc(NC(=O)C(C)C)cc1C1CCN(Cc2ccc(Oc3ccc(F)c(F)c3)cc2)CC1,-59.6% (inactive)
17,Cc1ccc(F)c(NC(=O)Nc2ccc(-c3cccc4[nH]nc(N)c34)cc2)c1,-78.3% (active)
18,CNc1ncnc2c1ncn2[C@@H]1O[C@H](CO)[C@@H](O)[C@H]1O,13.6% (inactive)
19,COc1cc(OC)c(C(C)=O)c(O)c1C,2.79% (inactive)
20,CN(C)c1nc(N)c(C(=O)Nc2cccnc2)nc1Cl,157% (inactive) and 219% (inactive)
21,Cc1cc2ncc(-c3ccccc3)nc2cc1C,459% (inactive)
22,CCCCCOC(=O)Nc1nc(=O)n([C@@H]2O[C@H](C)[C@@H](O)[C@H]2O)cc1F,-63.1% (inactive) and -62.7% (inactive)
23,CC(C)C[C@@H](C(=O)N[C@H](C(=O)OC1CCCC1)c1ccccc1)[C@H](O)C(=O)NO,-91.3% (active)
24,CC(C)c1cc(/C=C(\C#N)C(=O)NCCCc2ccccc2)cc(C(C)C)c1O,-46.1% (inactive)
25,C[C@H](Oc1cc(-c2cnn(C3CCNCC3)c2)cnc1N)c1c(Cl)ccc(F)c1Cl,-84.6% (active) and 9.96% (inactive)
26,Cc1cc(-c2ccc(CC(=O)Nc3ccc(-c4cccnc4)cc3)cc2)ccn1,6.98% (inactive)
